This passage reports Potency results from PubChem BioAssay (Tox21).

Results filed as inconclusive are left out. A call without a number means that no potency is given here. The source holds several records for some structures; these can differ, active in one and inactive in another. Active and inactive are the calls of the source. Calls follow the shape of the dose curve; as a rule, active = well fitted activation curve with a large enough effect in the repeat runs; inconclusive = weak or mixed curves; inactive = flat fitted curve, though single readings scatter.
Potency is read from the fitted curve at half-maximal effect.

This test is described as follows: A CellTox Green Cytotoxicity Assay to monitor cytotoxicity in HEK293 cells - 40 hour (AID 1224871). Also: nearly all actives have a fitted effect of over 45% in size. As to conditions: CellTox Green fluorescence; series mostly up to 76.8 µM. Summed up:
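Nonlytic real-time cytotoxicity: HEK293 + CellTox Green reagent plated, 5 h preincubation, pintool compound addition (23 nL in DMSO), 37 C for 40 h, fluorescence measured at successive time points.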
For the compound `CCCOC(=O)Cc1ccc(OCC(=O)N(CC)CC)c(OC)c1`, the Potency result is “inactive”.

As for `O=C(Cl)C(Cl)Cl`, the Potency entry is “inactive”.

`CC[C@H](N)c1ccccc1`: the Potency entry was “inactive”.

As for `CC(O)CCl` (stereo unspecified), the Potency result is “inactive”.

Consider `CCCCCCCC(=O)Cl`, for which the Potency entry is “inactive”.

As for `CCCCCCCCBr`, the Potency entry was “inactive”.

Regarding `O=C(O)C(Cl)Br` (stereo unspecified), the Potency result is “inactive”.

`COC1=CC(=O)O[C@@H](/C=C/c2ccccc2)C1`: the Potency result is “inactive”.

Take `ClCCN1CCCC1`: the Potency result is “inactive”.

`C=CC=O`: the Potency entry is “inactive”.

For the compound `O=C(O)c1c(Cl)ccc2cc(Cl)cnc12`, the Potency result was “inactive”.

With `CS(=O)(=O)Cl`, the Potency entry is “inactive”.

As for `CCOC(=O)CC(SP(=S)(OC)OC)C(=O)OCC` (stereo unspecified), the Potency result is “inactive”.

Take `[O-][Br+2]([O-])O`: the Potency entry is “inactive”.

Consider `Cc1cccc2sc3nncn3c12`, for which the Potency result was “inactive”.

With `CN1C(=O)COc2c(C(=O)NC3CN4CCC3CC4)cc(Cl)cc21` (stereo unspecified), the Potency entry is “inactive”.

For the compound `CCN(CCO)CCO`, the Potency entry is “inactive”.

Regarding `CON(C)C(=O)Nc1ccc(Br)cc1`, the Potency result was “inactive”.

Regarding `N=C(N)[Se]`, the Potency result is “inactive”.

For `ClC1=C(Cl)C2(Cl)C(CBr)CC1(Cl)C2(Cl)Cl` (stereo unspecified), the Potency was 54.9 µM (active) and inactive.

As to `CN(C)CCN(C)C`, the Potency result is “inactive”.

As for `CC(C)(O)C(Cl)(Cl)Cl`, the Potency entry is “inactive”.

Consider `C/C(=N\NC(=O)Nc1cc(F)cc(F)c1)c1ncccc1C(=O)O`, for which the Potency entry was “inactive”.

On to `C1CN2CCC1CC2`, for which the Potency entry is “inactive”.

Regarding `CCOC1Oc2ccc(OS(C)(=O)=O)cc2C1(C)C` (stereo unspecified), the Potency result was “inactive”.

For `O=CCCl`, the Potency result was “inactive”.

For the compound `CC#Cc1cc(C)nc(Nc2ccccc2)n1`, the Potency result was “inactive”.

For the compound `CCOC(=O)CCl`, the Potency entry was “inactive”.

On to `CNC(=O)O/N=C(/CSC)C(C)(C)C`, for which the Potency result was “inactive”.

For `CCOC(=O)Nc1cccc(OC(=O)Nc2ccccc2)c1`, the Potency entry is “inactive”.

Consider `CC(C)[C@]12CC(=O)[C@H](C)[C@H]1C2`, for which the Potency entry was “inactive”.
